# Columns and labels:
# [1] = target: High affinity nerve growth factor receptor (Homo sapiens) (UniProt P04629); settings: at 1 µM;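 also: each value is the mean percent inhibition of TRKA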
# [2] = target: BDNF/NT-3 growth factors receptor (Homo sapiens) (UniProt Q16620); settings: at 0.1 µM
# [3] = target: BDNF/NT-3 growth factors receptor (Homo sapiens) (UniProt Q16620); settings: at 1 µM
# [4] = target: NT-3 growth factor receptor (Homo sapiens) (UniProt Q16288); settings: at 0.1 µM
# [5] = target: NT-3 growth factor receptor (Homo sapiens) (UniProt Q16288); settings: at 1 µM
# [6] = target: T1, Tyrosine-protein kinase TXK (Homo sapiens) (UniProt P42681); settings: at 0.1 µM
# T1 sequence (whole entry): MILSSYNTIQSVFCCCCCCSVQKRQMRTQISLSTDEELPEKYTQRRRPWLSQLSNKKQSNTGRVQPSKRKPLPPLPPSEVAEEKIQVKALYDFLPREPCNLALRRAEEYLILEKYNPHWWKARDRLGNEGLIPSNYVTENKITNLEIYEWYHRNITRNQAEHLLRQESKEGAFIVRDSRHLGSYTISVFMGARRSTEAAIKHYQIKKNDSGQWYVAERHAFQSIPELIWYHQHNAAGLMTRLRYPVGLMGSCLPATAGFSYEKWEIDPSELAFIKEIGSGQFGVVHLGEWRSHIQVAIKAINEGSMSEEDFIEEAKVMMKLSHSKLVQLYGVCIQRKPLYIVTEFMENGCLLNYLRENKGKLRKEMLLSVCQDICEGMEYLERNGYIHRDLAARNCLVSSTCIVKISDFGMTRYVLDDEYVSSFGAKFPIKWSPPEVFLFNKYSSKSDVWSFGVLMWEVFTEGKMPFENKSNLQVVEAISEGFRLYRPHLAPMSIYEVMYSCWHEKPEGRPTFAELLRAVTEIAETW
# [7] = target: T1, Tyrosine-protein kinase TXK (Homo sapiens); settings: at 1 µM
# [8] = target: Non-receptor tyrosine-protein kinase TYK2 (Homo sapiens) (UniProt P29597); settings: at 0.1 µM;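 also: each value is a mean of the inhibition readings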
# Non-receptor tyrosine-protein kinase TYK2 (Homo sapiens), sequence (P29597 whole entry): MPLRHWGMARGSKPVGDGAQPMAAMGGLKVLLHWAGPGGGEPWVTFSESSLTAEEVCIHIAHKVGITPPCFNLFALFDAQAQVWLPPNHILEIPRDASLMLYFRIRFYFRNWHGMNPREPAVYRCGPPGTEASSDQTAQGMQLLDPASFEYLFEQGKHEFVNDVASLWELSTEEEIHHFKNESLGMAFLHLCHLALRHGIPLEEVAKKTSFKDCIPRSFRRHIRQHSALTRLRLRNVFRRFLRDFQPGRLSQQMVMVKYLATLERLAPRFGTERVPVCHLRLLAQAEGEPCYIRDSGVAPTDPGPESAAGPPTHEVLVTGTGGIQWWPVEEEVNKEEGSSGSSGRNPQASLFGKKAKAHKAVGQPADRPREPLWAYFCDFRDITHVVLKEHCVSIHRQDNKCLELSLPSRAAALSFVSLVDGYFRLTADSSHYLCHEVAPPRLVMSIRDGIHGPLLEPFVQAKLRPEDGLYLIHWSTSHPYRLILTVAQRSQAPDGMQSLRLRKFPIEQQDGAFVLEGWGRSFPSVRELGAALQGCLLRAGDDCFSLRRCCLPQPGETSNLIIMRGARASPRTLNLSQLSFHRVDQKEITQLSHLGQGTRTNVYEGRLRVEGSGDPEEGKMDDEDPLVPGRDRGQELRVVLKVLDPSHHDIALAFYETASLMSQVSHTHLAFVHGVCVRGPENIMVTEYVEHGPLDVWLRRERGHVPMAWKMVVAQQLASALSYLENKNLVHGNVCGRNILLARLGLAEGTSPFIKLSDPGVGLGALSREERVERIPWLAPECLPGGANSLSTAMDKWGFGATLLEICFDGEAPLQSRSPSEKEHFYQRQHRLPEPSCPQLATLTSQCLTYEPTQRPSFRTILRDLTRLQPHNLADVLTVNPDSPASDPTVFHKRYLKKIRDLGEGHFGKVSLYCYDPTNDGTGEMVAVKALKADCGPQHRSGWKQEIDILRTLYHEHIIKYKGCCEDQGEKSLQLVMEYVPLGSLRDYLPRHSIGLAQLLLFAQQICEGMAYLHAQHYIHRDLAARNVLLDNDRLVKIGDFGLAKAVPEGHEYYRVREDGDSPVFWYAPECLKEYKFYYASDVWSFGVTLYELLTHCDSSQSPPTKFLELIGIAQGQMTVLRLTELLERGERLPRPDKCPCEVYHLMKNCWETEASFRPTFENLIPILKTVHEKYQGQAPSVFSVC
# [9] = target: T2, Dual specificity protein kinase TTK (Homo sapiens) (UniProt P33981); settings: at 1 µM;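 also: reported figures are mean TTK inhibition at 1 µM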
# T2 sequence (whole entry): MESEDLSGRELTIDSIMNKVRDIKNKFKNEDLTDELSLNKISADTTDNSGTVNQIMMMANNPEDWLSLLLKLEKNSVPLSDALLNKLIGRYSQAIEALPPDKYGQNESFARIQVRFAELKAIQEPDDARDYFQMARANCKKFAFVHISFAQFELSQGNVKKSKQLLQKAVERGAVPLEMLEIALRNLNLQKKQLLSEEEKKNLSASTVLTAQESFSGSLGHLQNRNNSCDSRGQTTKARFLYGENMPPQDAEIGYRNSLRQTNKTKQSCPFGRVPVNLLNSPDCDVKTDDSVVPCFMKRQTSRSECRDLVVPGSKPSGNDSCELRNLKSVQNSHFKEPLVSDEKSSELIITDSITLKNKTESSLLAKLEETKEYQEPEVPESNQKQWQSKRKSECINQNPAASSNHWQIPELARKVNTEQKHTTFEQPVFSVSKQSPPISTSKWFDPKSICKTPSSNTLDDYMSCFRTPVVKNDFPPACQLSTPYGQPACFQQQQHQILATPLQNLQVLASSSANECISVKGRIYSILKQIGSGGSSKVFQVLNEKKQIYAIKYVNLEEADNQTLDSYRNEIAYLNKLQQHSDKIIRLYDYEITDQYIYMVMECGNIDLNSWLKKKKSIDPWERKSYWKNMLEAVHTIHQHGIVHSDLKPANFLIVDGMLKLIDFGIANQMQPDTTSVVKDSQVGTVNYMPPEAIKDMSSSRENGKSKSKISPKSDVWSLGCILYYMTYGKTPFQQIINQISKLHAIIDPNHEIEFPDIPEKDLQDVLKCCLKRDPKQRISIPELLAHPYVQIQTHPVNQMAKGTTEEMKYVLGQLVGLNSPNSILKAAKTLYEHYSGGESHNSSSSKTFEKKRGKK
# [10] = target: T3, Aurora kinase A (Homo sapiens) (UniProt O14965); settings: at 0.1 µM;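 also: each reported value is a mean percent inhibition of Aurora-A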
# T3 sequence (whole entry): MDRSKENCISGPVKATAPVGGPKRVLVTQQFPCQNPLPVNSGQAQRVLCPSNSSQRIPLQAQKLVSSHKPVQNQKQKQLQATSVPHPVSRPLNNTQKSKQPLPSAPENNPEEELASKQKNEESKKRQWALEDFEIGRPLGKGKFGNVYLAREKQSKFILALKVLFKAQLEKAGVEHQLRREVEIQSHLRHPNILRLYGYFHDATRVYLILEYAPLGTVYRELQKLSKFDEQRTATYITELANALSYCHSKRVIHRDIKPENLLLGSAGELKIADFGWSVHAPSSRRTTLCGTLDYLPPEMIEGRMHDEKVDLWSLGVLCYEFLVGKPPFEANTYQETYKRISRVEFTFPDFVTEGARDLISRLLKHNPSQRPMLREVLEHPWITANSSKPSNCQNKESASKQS
# High affinity nerve growth factor receptor (Homo sapiens), sequence (P04629 33-796 limits assumed): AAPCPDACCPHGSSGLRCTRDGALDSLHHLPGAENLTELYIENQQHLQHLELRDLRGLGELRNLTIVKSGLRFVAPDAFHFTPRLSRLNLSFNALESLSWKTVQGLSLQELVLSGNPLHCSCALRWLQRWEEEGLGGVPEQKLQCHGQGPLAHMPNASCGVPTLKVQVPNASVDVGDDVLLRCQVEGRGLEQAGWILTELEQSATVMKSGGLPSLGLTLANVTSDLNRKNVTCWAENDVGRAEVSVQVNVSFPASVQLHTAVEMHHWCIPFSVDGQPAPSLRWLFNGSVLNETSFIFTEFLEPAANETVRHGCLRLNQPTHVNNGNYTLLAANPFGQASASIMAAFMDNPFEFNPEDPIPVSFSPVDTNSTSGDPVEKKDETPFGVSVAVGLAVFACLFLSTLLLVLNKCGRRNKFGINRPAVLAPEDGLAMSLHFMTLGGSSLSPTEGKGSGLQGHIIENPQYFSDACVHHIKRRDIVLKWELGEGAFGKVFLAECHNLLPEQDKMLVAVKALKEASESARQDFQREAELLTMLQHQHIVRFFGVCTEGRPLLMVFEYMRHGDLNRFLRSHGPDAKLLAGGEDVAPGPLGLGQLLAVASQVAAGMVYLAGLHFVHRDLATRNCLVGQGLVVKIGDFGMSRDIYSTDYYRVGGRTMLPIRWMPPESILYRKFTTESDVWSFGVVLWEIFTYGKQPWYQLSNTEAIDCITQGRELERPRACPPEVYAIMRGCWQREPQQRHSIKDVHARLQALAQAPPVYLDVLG
# NT-3 growth factor receptor (Homo sapiens), sequence (Q16288 32-839 limits assumed): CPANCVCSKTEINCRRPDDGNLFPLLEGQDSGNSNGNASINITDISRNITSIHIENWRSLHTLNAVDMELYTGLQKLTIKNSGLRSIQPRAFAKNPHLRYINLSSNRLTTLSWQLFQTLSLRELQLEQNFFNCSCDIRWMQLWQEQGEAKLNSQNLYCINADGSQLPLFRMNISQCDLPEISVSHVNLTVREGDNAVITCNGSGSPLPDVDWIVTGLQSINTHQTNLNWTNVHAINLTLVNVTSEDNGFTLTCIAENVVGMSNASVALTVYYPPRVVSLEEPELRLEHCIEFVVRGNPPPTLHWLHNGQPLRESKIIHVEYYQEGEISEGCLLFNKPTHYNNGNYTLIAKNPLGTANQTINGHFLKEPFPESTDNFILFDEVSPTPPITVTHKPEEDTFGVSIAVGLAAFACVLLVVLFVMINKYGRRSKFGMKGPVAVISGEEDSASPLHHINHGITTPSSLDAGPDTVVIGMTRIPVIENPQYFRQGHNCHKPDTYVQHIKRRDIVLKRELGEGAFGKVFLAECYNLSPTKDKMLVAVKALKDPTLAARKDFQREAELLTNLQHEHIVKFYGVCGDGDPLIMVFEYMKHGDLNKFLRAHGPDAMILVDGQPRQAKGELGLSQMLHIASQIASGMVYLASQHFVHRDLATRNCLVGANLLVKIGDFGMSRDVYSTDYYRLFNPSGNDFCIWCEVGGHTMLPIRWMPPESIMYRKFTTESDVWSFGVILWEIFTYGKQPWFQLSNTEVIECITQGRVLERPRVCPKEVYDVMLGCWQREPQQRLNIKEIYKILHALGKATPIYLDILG
# BDNF/NT-3 growth factors receptor (Homo sapiens), sequence (Q16620 32-822 limits assumed): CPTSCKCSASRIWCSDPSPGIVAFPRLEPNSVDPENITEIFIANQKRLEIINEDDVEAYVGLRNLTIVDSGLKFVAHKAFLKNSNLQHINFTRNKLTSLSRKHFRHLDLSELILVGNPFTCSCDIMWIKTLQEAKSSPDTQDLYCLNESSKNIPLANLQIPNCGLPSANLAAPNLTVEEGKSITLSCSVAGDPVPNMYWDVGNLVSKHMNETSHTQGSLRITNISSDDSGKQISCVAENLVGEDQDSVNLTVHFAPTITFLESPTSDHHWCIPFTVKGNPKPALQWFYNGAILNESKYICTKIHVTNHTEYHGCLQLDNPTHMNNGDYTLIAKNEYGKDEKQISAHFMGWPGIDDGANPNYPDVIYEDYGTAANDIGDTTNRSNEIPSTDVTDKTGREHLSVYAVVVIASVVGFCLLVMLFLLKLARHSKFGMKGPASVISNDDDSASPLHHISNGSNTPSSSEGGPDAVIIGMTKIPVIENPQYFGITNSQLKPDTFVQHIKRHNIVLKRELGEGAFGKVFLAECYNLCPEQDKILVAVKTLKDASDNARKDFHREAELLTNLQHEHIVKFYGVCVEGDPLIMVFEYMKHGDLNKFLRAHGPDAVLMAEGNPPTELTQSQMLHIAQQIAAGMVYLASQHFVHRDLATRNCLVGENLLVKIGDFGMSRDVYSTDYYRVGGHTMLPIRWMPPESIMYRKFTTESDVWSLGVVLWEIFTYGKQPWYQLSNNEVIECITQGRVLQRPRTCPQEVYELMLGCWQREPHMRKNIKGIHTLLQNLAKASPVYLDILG
Structure (SMILES),inhibition [1],inhibition [2],inhibition [3],inhibition [4],inhibition [5],inhibition [6],inhibition [7],inhibition [8],inhibition [9],inhibition [10]
COc1ccc(-c2nn3ncccc3c2-c2ccnc(Nc3ccc4c(c3)OCCO4)n2)cc1,20.2%,1.61%,18.7%,-1.55%,6.72%,-0.79%,3.19%,-1.16%,11.6%,18.5%
CNC(=O)c1cc(-c2ccc(F)cc2)cc(-c2ccc(S(=O)(=O)N3CCCC3)cc2)c1N,2.94%,2.22%,2.48%,2.53%,2.33%,2.21%,2.22%,-3.89%,3.8%,0.79%
NC(=O)c1sc(-n2cnc3ccc(C(F)(F)F)cc32)cc1OCc1ccccc1Br,1.97%,4.43%,2.79%,4.04%,4.67%,1.39%,-0.88%,-4.87%,9.08%,2.74%
Cc1cccc(Nc2ncc(-c3ccccc3)o2)c1,6.23%,3.27%,11.7%,1.16%,12.2%,7.08%,5.35%,1.38%,6.17%,2.74%
CC1=C(C(=O)Nc2cc(Cl)c3[nH]ncc3c2)C(c2ccc(C(F)(F)F)cc2)CC(=O)N1 (stereo not given),2.71%,2.52%,3.55%,3.39%,6.01%,2.42%,1.68%,-1.59%,5.07%,3.11%
CN(C)CCOc1ccc(-c2nc(-c3ccncc3)c(-c3ccc4c(c3)CC/C4=N\O)[nH]2)cc1,0.58%,1.83%,3.37%,1.52%,2.87%,2.32%,3.33%,-2.09%,7.21%,1.33%
Cc1ccc(O)cc1Nc1ccnc2cc(-c3ccccn3)ccc12,4.34%,1.78%,2.4%,3.76%,4.64%,42%,82.3%,-4.79%,7.97%,2.82%
Nc1ncc(-c2cccc(S(N)(=O)=O)c2)c2scc(-c3ccc(F)c(Cl)c3)c12,2.2%,2.61%,3.28%,1.75%,1.1%,82%,91.6%,-1.25%,14.3%,3.16%
N#Cc1c(NC(=O)c2ccc(F)cc2)sc2c1CCCC2,-0.28%,0.21%,0.82%,0.15%,1.15%,1.7%,2.45%,-3.45%,2.26%,1.91%
NS(=O)(=O)c1ccc(N/N=C2\C(=O)Nc3ccc4ncccc4c32)cc1,50.4%,21.5%,72%,26.7%,78.5%,5.15%,26.9%,7.29%,67.6%,27.3%
c1cc(-c2cnn3nc(N4CCOCC4)ccc23)nc(NC2CC2)n1,0.98%,1.83%,1.21%,1.5%,2.55%,3.34%,6.11%,-8.45%,60.1%,1.84%
O=S(=O)(CCNCc1ccc(-c2ccc3ncnc(Nc4ccc(OCc5cccc(F)c5)c(Cl)c4)c3c2)o1)c1ccccc1,1.84%,3.5%,5.72%,3.32%,5.45%,-1.02%,5.43%,-1.8%,9.69%,6.02%
COc1cc(/C=N/Nc2ncnc3[nH]ncc23)ccc1O,3.15%,3.49%,10.7%,2.95%,11.2%,5.2%,24.9%,-2.44%,13.4%,6.3%
COc1ccc(-c2cc(-c3c[nH]nc3-c3ccccn3)ccn2)cc1,3.12%,3.7%,3.9%,3.2%,5.62%,1.77%,3.18%,-6.95%,10.5%,3.7%
CC(C)(CO)CNC(=O)c1ccc2c(c1)/C(=N/Nc1ccc(S(N)(=O)=O)cc1)C(=O)N2,15.6%,3.35%,31.2%,6.89%,41.5%,-0.15%,3.21%,-1.38%,79.2%,11.9%
O=C(O[C@H]1CN[C@H](C#Cc2cc3ncnc(Nc4ccc(Cc5ccccc5)cc4)c3s2)C1)N1CCOCC1,-3.47%,0.67%,1.13%,-0.77%,-1.7%,-0.97%,1.36%,-1.59%,1.6%,0%
CS(=O)(=O)CCNCc1coc(-c2ccc3ncnc(Nc4ccc(OCc5ccccc5)cc4)c3c2)c1,4.8%,2%,4.13%,2.96%,4.88%,4.16%,3.86%,1.95%,2.54%,2.4%

Structure (SMILES),inhibition [1],inhibition [2],inhibition [3],inhibition [4],inhibition [5],inhibition [6],inhibition [7],inhibition [8],inhibition [9],inhibition [10]
CCn1cc(-c2ccnc3[nH]ccc23)c(-c2cccc(NC(=O)Nc3ccc(OCc4ccccc4)cc3)c2)n1,-2.6%,-2.42%,-0.53%,-0.62%,8.83%,-1.03%,1.79%,0.94%,3.41%,2.05%
Fc1ccc(-c2cc(-c3c[nH]nc3-c3ccccn3)ccn2)cc1,0.04%,4.04%,4.77%,4.06%,3.45%,3.64%,2.28%,-1.71%,9.65%,3.15%
COc1ccc2[nH]c3c4[nH]c5ccc(OC)cc5c4c4c(c3c2c1)C(=O)NC4=O,16.6%,7.79%,33.9%,8.83%,41.5%,2.51%,14.6%,-2.11%,34.6%,7.28%
COc1ccc(-c2cc3c(N)ncnc3o2)cc1,2.94%,-0.36%,1.81%,0.53%,0.25%,0.91%,2.2%,-0.95%,0.09%,0.51%
CCN(CC)S(=O)(=O)c1ccc(OC)c(Nc2ncc(-c3ccccc3)o2)c1,41.5%,5.72%,41.5%,4.27%,35.2%,3.92%,24.9%,-1.59%,8.57%,1.61%
c1ccc(-c2nc3n(c2-c2ccc4c(c2)OCO4)CCC3)nc1,2.69%,-0.27%,2.27%,-0.01%,3.2%,1.77%,1.77%,-1.06%,0.07%,0.45%
CNC(=O)c1cncc(/C=C/c2ccccc2Cl)c1,-0.75%,-1.43%,2.71%,-1.83%,3.94%,4.15%,16%,2.63%,5.89%,1.14%
COc1cc2ncn(-c3cc(OCc4ccccc4C(F)(F)F)c(C(=O)N(C)C)s3)c2cc1OC,8.1%,-0.07%,7.43%,5.43%,16.2%,1.47%,3.4%,-4.64%,10.4%,0.68%
CCCN(CCS(C)(=O)=O)Cc1ccc(-c2ccc3ncnc(Nc4ccc(OCc5cccc(F)c5)c(Cl)c4)c3c2)o1,0.23%,0.15%,1.45%,2.2%,2.15%,2.27%,2.93%,-3.81%,5.96%,1.47%
CC(=O)Nc1cccc(C#Cc2cncnc2Nc2ccc(OCc3cccc(F)c3)c(Cl)c2)c1,-0.49%,0.63%,0.88%,-1.1%,1.69%,5.05%,8.59%,1.05%,7.9%,2.48%
O=C(Nc1n[nH]c2cc(-c3ccc(F)cc3)ccc12)C1CC1,4.23%,2.53%,5.87%,2.91%,7.26%,2.11%,3.11%,-5.76%,3.14%,2.98%
c1ccc(COc2ccc(Nc3ncnc4ccc(-c5ccco5)cc34)cc2)cc1,-2.33%,-0.32%,3.16%,-0.16%,0.74%,0.01%,1.09%,-4.95%,3.2%,2.29%
CNC(=O)c1cccc(C#Cc2cncnc2Nc2ccc(OCc3cccc(F)c3)c(Cl)c2)c1,0.53%,2.25%,1.08%,0.94%,2.86%,1.86%,3.33%,-0.77%,9.1%,2.9%
CC(=O)NCc1cccc(C#Cc2cncnc2Nc2ccc(OCc3cccc(F)c3)c(Cl)c2)c1,1.37%,0.64%,2.98%,0.24%,4.11%,2.29%,-2.24%,0.84%,-8.1%,1.59%
COc1ccc2c(-c3ccnc(Nc4cccc(OC(F)(F)F)c4)n3)cnn2n1,11.1%,2.97%,7.33%,2.73%,12.3%,2.09%,5.53%,-3.37%,17.1%,0.72%
Nc1nc(-c2cccc(Cl)c2)c(-c2ccc3ncccc3n2)s1,-0.34%,2.86%,7.16%,2.95%,5.02%,4.04%,4.05%,-3.11%,-0.66%,2.19%

# Reference: ChEMBL document CHEMBL1961873, “Compounds: GSK PKIS; Assays: Nanosyn kinase panel” (2012)
